Results published in PubChem BioAssay (NCI).
This is part of a sample that, as a whole, favours compounds with a hit. Of some 83,000 tested, about 20% had one in any assay.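 Single-dose data. Exposure time 48 hours. Values below 10 considered active.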 Active and inactive are the calls of the source.

Tests used:
Assay in all cases: NCI-60 one-dose screen, 48 h (100 = growth as untreated, 0 = no growth, -100 = all killed)
Conditions in all cases: 10 µM unless noted
[1] = test system: RPMI-8226 leukemia
[2] = test system: OVCAR-8 ovarian
[3] = test system: OVCAR-5 ovarian
[4] = test system: OVCAR-4 ovarian
[5] = test system: SK-OV-3 ovarian
[6] = test system: IGROV1 ovarian
[7] = test system: OVCAR-3 ovarian
[8] = test system: HS 578T breast
[9] = test system: NCI/ADR-RES ovarian
[10] = test system: T-47D breast
[11] = test system: BT-549 breast
[12] = test system: MDA-MB-435 melanoma
[13] = test system: SW-620 colon
[14] = test system: MCF7 breast
[15] = test system: HCT-116 colon
[16] = test system: HCC-2998 colon
[17] = test system: KM12 colon

Measured: growth

Cc1ccc(NS(=O)(=O)c2ccc(-c3cnc(C4CC4)o3)cc2)cc1C
inactive: [1] 12.4% | [2] 28.2% | [3] 37.6% | [4] 43.2% | [5] 30.7% | [6] 29.5% | [8] 14.3% | [10] 26.4% | [11] 35.5% | [13] 19.7% | [14] 12.1% | [15] 19.4% | [16] 45% | [17] 42.8%
active: [7] -1.67% | [9] -10.9% | [12] 4.45%

CCn1c(Cc2ccccc2Nc2c(Cl)cccc2Cl)nnc1SCC(=O)NN1C(=O)/C(=C/c2cc(OC)c(O)c(OC)c2)SC1=S
active: [7] 7.37% | [8] 5.34% | [12] -46.5%
inactive: [1] 47% | [2] 60% | [3] 55.5% | [4] 74% | [5] 23.2% | [6] 42.9% | [9] 88.6% | [10] 24.4% | [11] 50% | [13] 21.2% | [14] 16.9% | [15] 11.5% | [16] 56.9% | [17] 18%

COc1cccc(-c2nn(C(C)(C)C)cc2-c2ccnc(NCCCNS(=O)(=O)c3cccc4ccccc34)c2)c1
inactive: [1] 103% | [2] 103% | [3] 104% | [4] 101% | [5] 110% | [6] 110% | [7] 108% | [8] 101% | [9] 101% | [10] 102% | [11] 108% | [12] 102% | [13] 106% | [14] 98.6% | [15] 98.7% | [16] 114% | [17] 99.5%

CC(C)n1c(/C=C/[C@@H](O)C[C@@H](O)CC(=O)O)c(-c2ccc(F)cc2)c2ccccc21
inactive: [1] 53.2% | [2] 40.2% | [3] 85.8% | [4] 90.4% | [5] 72.6% | [6] 34.3% | [7] 84.8% | [8] 55.1% | [9] 22.1% | [10] 72.7% | [11] 60.6% | [12] 55.8% | [13] 72.9% | [15] 22.1% | [16] 77.7% | [17] 87.5%

CCOC(=O)c1sc(Nc2ccc(Cl)cc2)nc1C
active: [1] 7.4% | [10] 6.67% | [11] -4.09% | [15] 5.31% | [17] -1.62%
inactive: [2] 19.8% | [3] 51.6% | [4] 18.2% | [5] 20.3% | [6] 19.3% | [7] 27.4% | [8] 10.1% | [9] 17.5% | [12] 23.1% | [13] 28.2% | [14] 13%

O=C(N=Nc1c(O)[nH]c2ccccc12)c1cc(-c2ccccc2)on1
inactive: [1] 112% | [2] 102% | [3] 99.8% | [4] 104% | [5] 116% | [6] 104% | [7] 111% | [8] 96.7% | [9] 105% | [10] 97.6% | [11] 109% | [12] 110% | [13] 97.8% | [14] 87.9% | [15] 99.7% | [16] 111% | [17] 101%

C=CC(=O)Nc1cccc(-c2nc(SC)nc(NCCc3ccc(OC)c(OC)c3)c2C#N)c1
active: [1] 9.33% | [10] 8.57%
inactive: [2] 30.7% | [3] 91.7% | [4] 19.4% | [5] 89.3% | [6] 65.7% | [7] 53.6% | [8] 71.1% | [9] 23.7% | [11] 25% | [12] 24.2% | [13] 80.8% | [14] 16.5% | [15] 31.4% | [16] 87.1% | [17] 64.6%

O=C(N=Nc1c(O)[nH]c2ccc(Br)cc12)c1cc(-c2ccccc2)on1
inactive: [1] 105% | [2] 104% | [3] 98.9% | [4] 94.9% | [5] 111% | [6] 101% | [7] 115% | [8] 99.1% | [9] 103% | [10] 101% | [11] 104% | [12] 95.8% | [13] 103% | [14] 93.2% | [15] 106% | [16] 103% | [17] 100%

C=CC(=O)Nc1cccc(Nc2nc(SC)nc(-c3cccc([N+](=O)[O-])c3)c2C#N)c1
inactive: [1] 48.2% | [2] 43.4% | [3] 71.8% | [4] 32.9% | [5] 74.3% | [6] 54.9% | [7] 19.9% | [8] 53.7% | [9] 61.8% | [10] 42.7% | [11] 58.4% | [12] 53% | [13] 31.6% | [14] 28.5% | [15] 19.8% | [16] 48.2% | [17] 90.5%
